CBFb RUNX1 block = CBF-beta/RUNX1 interaction disruption; Q01196+Q13951; AlphaScreen CBFb-His/RUNX1-biotin binding, biochemical; 230,000 tested, under 10 active; Potency, µM (titrated, usually from 59.8 µM), most hits filed as inhibitors; active = well fitted curve in the direction sought with a large enough effect; inconclusive = small, poorly fitted or top-dose-only effect, or another doubt; inactive = no such curve, though single readings can be large; an effect the other way counts as inactive or inconclusive
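Room-temperature protein-protein interaction test with 30 nM each of His-tagged CBF-beta and biotinylated RUNX1, 15 min with compound, then 90 min with nickel plus streptavidin beads. Signal read in AlphaScreen mode.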
KDM4E inh = JMJD2E (human) inhibition | B2RXH2 | JMJD2E catalytic domain, FDH-coupled NADH fluorescence (FDH is formaldehyde dehydrogenase) | Potency, µM (series often up to 57.1 µM), actives largely listed as inhibitors | hit rate 1.6% among 230,000 | AID 2147; note: nearly all actives have a fitted effect of over 50% in size
HPGD inh = inhibitors of human 15-hydroxyprostaglandin dehydrogenase (HPGD). AID 894. purified HPGD, NADH fluorescence kinetic, PGE2 substrate. hit rate 4.3% among 150,000. Potency, µM, actives largely listed as inhibitors
Target sequence (P15428 whole entry, looked up): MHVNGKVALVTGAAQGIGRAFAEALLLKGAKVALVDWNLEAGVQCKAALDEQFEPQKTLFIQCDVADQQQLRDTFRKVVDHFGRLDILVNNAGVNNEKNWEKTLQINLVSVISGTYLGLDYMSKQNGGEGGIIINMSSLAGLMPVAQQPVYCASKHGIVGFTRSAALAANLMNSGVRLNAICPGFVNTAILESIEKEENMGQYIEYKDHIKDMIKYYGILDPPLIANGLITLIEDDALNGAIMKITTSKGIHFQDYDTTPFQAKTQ
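NADH formation kinetics: reaction with 30 uM PGE2 and 1 mM NAD+ (final), 20 nM enzyme, Tris-HCl pH 8 with Tween 20, after 15 min compound preincubation at room temperature. Fluorescence change, last versus first of five reads.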
ALDH1A1 block = inhibitors of human aldehyde dehydrogenase 1A1. Purified ALDH1A1, NADH fluorescence, propionaldehyde substrate. Potency, µM (titrated, usually from 75.3 µM), most hits filed as inhibitors. hit rate 7.3% among 220,000. AID 1030
Target sequence (P00352 whole entry, looked up): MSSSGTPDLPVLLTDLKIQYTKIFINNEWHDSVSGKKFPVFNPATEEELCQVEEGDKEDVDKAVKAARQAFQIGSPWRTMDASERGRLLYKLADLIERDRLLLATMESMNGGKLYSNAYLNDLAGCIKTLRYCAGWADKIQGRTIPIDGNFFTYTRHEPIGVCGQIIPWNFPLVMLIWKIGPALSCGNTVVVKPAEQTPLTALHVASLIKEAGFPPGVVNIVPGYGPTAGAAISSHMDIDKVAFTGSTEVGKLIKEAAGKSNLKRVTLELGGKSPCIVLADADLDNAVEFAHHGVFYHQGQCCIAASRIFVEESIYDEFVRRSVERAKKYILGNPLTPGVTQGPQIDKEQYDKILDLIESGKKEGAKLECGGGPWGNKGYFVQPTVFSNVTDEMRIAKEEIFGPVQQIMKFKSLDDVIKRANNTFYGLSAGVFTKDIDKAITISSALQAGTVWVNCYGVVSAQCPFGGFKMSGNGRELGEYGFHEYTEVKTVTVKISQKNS
HTT aggregate = inhibitors of mutant huntingtin aggregate formation in PC12 cells. PC12 HttQ103-GFP aggregates, Acumen cytometry, 40 h. Potency, µM (titrated, usually from 46.1 µM), usual class: inhibitors. hit rate 1.1% among 220,000; active = well fitted curve in the direction sought with a large enough effect; inconclusive = small, poorly fitted or top-dose-only effect, or another doubt; inactive = no such curve, though single readings can be large; an effect the other way counts as inactive or inconclusive; note: nearly all actives have a fitted effect of over 60% in size
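Aggregates are detected as GFP objects 1–25 µm with signal 6 STDEV over background in lysates of induced PC12 cells. These carry Huntingtin exon 1 with 103 glutamines fused to GFP under an ecdysone promoter; compounds titrated.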
HTT cytoprotect = Huntington cell model cytoprotection by ATP luminescence. PC12 HTT-Q103 induced, cytoprotection, ATP luminescence, 40 h. Potency, µM (series often up to 56.4 µM), actives largely listed as activators. hit rate 0.14% among 230,000; active = well fitted curve in the direction sought with a large enough effect; inconclusive = small, poorly fitted or top-dose-only effect, or another doubt; inactive = no such curve, though single readings can be large; an effect the other way counts as inactive or inconclusive; note: nearly all actives have a fitted effect of over 45% in size
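Quantitative HTS on tebufenozide-induced (100 nM) PC12 cells expressing HTTQ103 exon 1–GFP; compounds tested as a concentration series; survival measured via cellular ATP.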
Large screens that a line does not name were inactive. Shown are actives, neighbours in structure and some others; about 9.8% of the full set was active somewhere. Unless noted, calls come from the whole dose curve; as a rule, active = well fitted inhibition curve with a large enough effect (not every such curve was filed as active); inconclusive = small, poorly fitted or top-dose-only effect, or another doubt; inactive = no such curve, though single readings can be large or run the other way.

N#Cc1c(-c2ccco2)cc(C2CC2)nc1SCC(=O)c1ccccc1	ALDH1A1 block inconclusive (no result: HPGD inh)
CCOC(=O)c1oc2cc(O)c(CC)cc2c(=O)c1-c1cscn1	none (no result: HPGD inh)
O=C(Nc1cccc(F)c1)C1CCN(c2nnnn2-c2ccccc2)CC1	ALDH1A1 block 22.4µM
COc1ccc(-c2cnc(SCC(=O)Nc3ccc4c(c3)OCO4)n2Cc2ccco2)cc1	CBFb RUNX1 block inconclusive, ALDH1A1 block 11µM
NC[C@@H]1O[C@H](O[C@H]2[C@H](O)[C@H](O[C@@H]3O[C@H](CO)[C@@H](O)[C@H](N)[C@@H]3O)[C@@H](N)C[C@H]2N)[C@@H](O)[C@H](O)[C@@H]1O	none
NC(=O)c1ccc[n+](CC(=O)c2ccc(Br)cc2)c1	none (no result: HPGD inh)
CCN1C(=O)/C(=C/c2cnn(CC)c2C)SC1=S	ALDH1A1 block 2µM (no result: HTT cytoprotect)
CNC(=S)N(Cc1ccc2c(c1)OCO2)C1CC(=O)N(c2ccc(F)cc2)C1=O (stereo unspecified)	none
c1ccc([C@H](c2cccc3c2ccc2ccccc23)[C@H](c2ccccc2)c2cccc3c2ccc2ccccc23)cc1	none (no result: CBFb RUNX1 block, KDM4E inh, HPGD inh, ALDH1A1 block, HTT aggregate)
CCOc1ccc(-n2c(C)cc(/C=N\NC(=O)CC(=O)NC3CCCCC3)c2C)cc1	KDM4E inh inconclusive
O=C(Nc1sc2c(c1C(=O)O)CCCCC2)c1ccco1	HPGD inh 17.8µM, ALDH1A1 block 25.1µM
Cc1ccc(O)c(Sc2cc(C)ccc2O)c1	HPGD inh 16µM
CCCC(O)(CCN1CCOCC1)c1ccc(Br)cc1 (stereo unspecified)	ALDH1A1 block 5µM
CCc1c(C)[nH]c2c1C(=O)C(CN1CCOCC1)CC2 (stereo unspecified)	none (no result: HTT aggregate, HTT cytoprotect)
Cc1cc(C)c(NS(=O)(=O)c2ccc(NC(=O)c3cccs3)cc2)c(C)c1	none
CC(=O)Nc1ccc(NC(=O)c2c(C)nn(-c3ccccc3)c2Cl)cc1C	ALDH1A1 block inconclusive (no result: HPGD inh)
COc1ccc(N2CCN(C(=O)CSc3ncnc4c3cnn4-c3ccccc3C)CC2)cc1	none
N#Cc1c(N)nc(SCC(=O)C23CC4CC(CC(C4)C2)C3)c(C#N)c1-c1ccc(Cl)cc1	KDM4E inh 3.5µM, HPGD inh inconclusive, ALDH1A1 block inconclusive
Cc1nc2ccccc2c(=O)n1/N=C/c1ccccc1O	KDM4E inh 25µM (no result: HPGD inh, ALDH1A1 block)
Cc1ccc(C(=O)CNc2ccc(Br)cc2)cc1	ALDH1A1 block 18µM, HTT aggregate inconclusive
N#CC(C#N)=Cc1ccc(OCC(=O)N2CCOCC2)cc1	KDM4E inh inconclusive, ALDH1A1 block 8.9µM (no result: HPGD inh)
COc1ccc(CNC(=O)CN(C(=O)Cn2nnc(-c3ccccc3F)n2)c2ccc(C)cc2)cc1	ALDH1A1 block 8.9µM (no result: HPGD inh)
CCN(CC)CCCCn1c(-c2ccccc2)nc2c(NCCOC)nc(C)nc21	KDM4E inh inconclusive, HPGD inh inconclusive, ALDH1A1 block inconclusive (no result: HTT aggregate)
O=C(CSC(=S)N1CCCC1)c1cc(Br)cc(Br)c1O	KDM4E inh inconclusive, ALDH1A1 block 16µM, HTT aggregate inconclusive (no result: HPGD inh)
NC(=O)c1ccc[n+](CC(=O)OCCC23CC4CC(CC(C4)C2)C3)c1	ALDH1A1 block 25.1µM, HTT cytoprotect inconclusive
COC(=O)Oc1ccc(/C=N/NC(=O)CSCc2ccccc2Br)cc1OC	ALDH1A1 block 13µM, HTT aggregate inconclusive
Cc1ccccc1OCc1nc2ccc(S(=O)(=O)N3CCOCC3)cc2[nH]1	HPGD inh 14µM, ALDH1A1 block 10µM
Cc1c(C(=O)Nc2ccc3c(c2)CCC3)cccc1[N+](=O)[O-]	ALDH1A1 block 9.5µM (no result: HTT cytoprotect)
CCOC(=O)C(C(C)=O)C(c1ccc(OCCC(C)C)cc1)C(C(C)=O)C(=O)OCC (stereo unspecified)	none
CCOc1ccc(C(=O)NCC(=O)OCc2cc(C(C)=O)ccc2OC)cc1	ALDH1A1 block 3.5µM, HTT aggregate inconclusive
CC(NC(=O)C1CCC1)c1ccc2c(c1)OCO2 (stereo unspecified)	HPGD inh 20µM
COc1ccc(/C=N/NC(=O)c2ccc(C)cc2)cc1CN1CCN(c2ccc(F)cc2)CC1	none
COc1ccc(CC(=O)NNC(=O)c2ccncc2)cc1	none (no result: HPGD inh)
CCOC(=O)c1cc2occc2n1CC(=O)N1CCCc2ccccc21	ALDH1A1 block 8.9µM
COc1ccccc1NC(=S)NC(NC(=O)CC(C)C)C(Cl)(Cl)Cl (stereo unspecified)	none (no result: HPGD inh)
CCCCOc1ccccc1NC(=O)c1ccco1	none
O=S(=O)(Nc1ccc2c(c1)OCCO2)c1cccs1	HPGD inh 14µM
CCOCCCNC(=S)N1C2CCC1CC(NC(=O)NC1CCCCC1)C2 (stereo unspecified)	none
CCOc1ccccc1-n1nnnc1SCC(=O)NC(=O)Nc1ccc2c(c1)OCCO2	ALDH1A1 block 13µM
CCOC(=S)N/C(=N\S(=O)(=O)c1ccccc1)c1ccccc1	HPGD inh inconclusive, ALDH1A1 block 11.2µM
O=C(O)c1ccccc1C(=O)Nc1ccc(-n2nccc2C(F)(F)F)cc1	KDM4E inh inconclusive (no result: HPGD inh)
Cc1ccc(C(=O)N/N=C/c2cc(C)n(-c3ccc(Br)cc3)c2C)cc1[N+](=O)[O-]	HPGD inh inconclusive, ALDH1A1 block 10µM
CCCn1c(/N=C/c2c[nH]c3ccccc23)nc2ccccc21	ALDH1A1 block inconclusive
Cn1c(=O)c2c(-c3ccc(C(C)(C)C)cc3)n(CC3CCCO3)cc2n(C)c1=O (stereo unspecified)	ALDH1A1 block inconclusive
O=C1CS/C(=N/N=C/c2ccco2)N1Cc1ccc(F)cc1	none (no result: HPGD inh, ALDH1A1 block)
Cn1cnnc1SCC(=O)NCCc1ccc(Cl)cc1Cl	none (no result: HPGD inh)
COc1ccc(OC)c(Nc2cc(C)nc3nc(C)nn23)c1	HPGD inh 2µM
O=C(CSc1nnc(-c2ccccc2)o1)c1nnc(-c2ccccc2)o1	KDM4E inh inconclusive, HPGD inh inconclusive, ALDH1A1 block inconclusive
CC(CNS(=O)(=O)c1ccccc1)(c1ccccc1)N1CCCCC1 (stereo unspecified)	none (no result: HPGD inh, ALDH1A1 block)
NC(=O)c1ccc(NC(=O)COC(=O)/C=C/c2cccs2)cc1	none (no result: HPGD inh)
COC(=O)c1cccc(CSc2nnc(-c3ccco3)n2-c2ccccc2)c1	none
COC(=O)c1cnn(-c2ccccc2)c1-n1cccc1C=O	ALDH1A1 block inconclusive (no result: HPGD inh)
CCOC(=O)c1c(NC(=O)c2ccco2)sc2c1CCCCC2	KDM4E inh inconclusive, HPGD inh inconclusive, ALDH1A1 block inconclusive
NC(=O)NCCC[C@H](N)C(=O)O	none (no result: HTT aggregate)
CC(=O)Nc1ccc(S(=O)(=O)NCCc2ccccn2)cc1	none (no result: HPGD inh, HTT cytoprotect)
Cn1ccnc1SCC(=O)Nc1ccc2nc(SCC(=O)NC3CC3)sc2c1	HPGD inh 14µM, ALDH1A1 block 3.5µM
